# Assay results as given in paper PMC4336329 (PLoS ONE, 2015).
# About 14,000 (4.5%) of roughly 310,000 compounds showed an effect of 50% or more. Effects have a minus sign here. This is one part of a sample in which strong results are shown more often than they occur.
# Molecular target: human ether-à-go-go-related gene (hERG) potassium channel (human, UniProt Q12809)
# Experiment: primary screen, population patch clamp on CHO cells stably expressing hERG; higher = less effect of the substance
# 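Further: peak tail current of the secondary pulse compared with the same well before compound.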
# Sequence of human ether-à-go-go-related gene (hERG) potassium channel (Q12809 whole entry, looked up): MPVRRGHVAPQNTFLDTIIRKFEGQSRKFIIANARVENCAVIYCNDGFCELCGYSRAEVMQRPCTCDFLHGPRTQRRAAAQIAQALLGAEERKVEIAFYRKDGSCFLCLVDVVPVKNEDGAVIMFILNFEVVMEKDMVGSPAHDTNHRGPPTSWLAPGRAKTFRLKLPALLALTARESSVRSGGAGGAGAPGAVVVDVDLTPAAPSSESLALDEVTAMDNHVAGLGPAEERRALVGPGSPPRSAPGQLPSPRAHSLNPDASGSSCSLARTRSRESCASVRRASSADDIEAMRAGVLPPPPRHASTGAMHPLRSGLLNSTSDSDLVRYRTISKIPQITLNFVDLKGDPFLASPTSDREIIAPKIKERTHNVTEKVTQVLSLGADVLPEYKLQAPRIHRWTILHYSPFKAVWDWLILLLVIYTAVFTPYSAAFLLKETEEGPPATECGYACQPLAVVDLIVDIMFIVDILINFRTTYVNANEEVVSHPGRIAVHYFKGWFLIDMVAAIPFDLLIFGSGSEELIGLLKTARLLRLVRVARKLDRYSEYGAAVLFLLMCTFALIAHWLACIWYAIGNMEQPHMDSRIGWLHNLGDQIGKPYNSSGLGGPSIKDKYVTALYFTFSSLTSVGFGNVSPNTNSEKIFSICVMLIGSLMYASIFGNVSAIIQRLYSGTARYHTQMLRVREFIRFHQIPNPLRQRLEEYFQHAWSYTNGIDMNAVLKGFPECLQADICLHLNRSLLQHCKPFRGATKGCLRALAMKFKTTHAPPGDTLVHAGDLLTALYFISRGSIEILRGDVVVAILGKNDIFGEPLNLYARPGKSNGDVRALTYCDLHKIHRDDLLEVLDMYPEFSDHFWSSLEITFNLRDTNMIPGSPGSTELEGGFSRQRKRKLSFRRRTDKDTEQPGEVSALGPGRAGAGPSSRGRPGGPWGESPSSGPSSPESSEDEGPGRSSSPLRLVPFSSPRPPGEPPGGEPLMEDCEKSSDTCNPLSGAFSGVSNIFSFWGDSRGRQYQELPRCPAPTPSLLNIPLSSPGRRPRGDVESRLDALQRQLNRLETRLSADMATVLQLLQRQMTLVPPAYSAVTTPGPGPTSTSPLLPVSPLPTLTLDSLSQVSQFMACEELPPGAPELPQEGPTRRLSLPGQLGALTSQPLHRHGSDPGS
row,SMILES,"hERG current change (%, negative = inhibition) at 10uM [%]"
1,O=C(NCC1CC1)Nc1ccccc1F,18.8
2,CCCCOC(=O)c1ccc(NC(=O)C(=O)NCc2ccncc2)cc1,-8.29
3,O=C(NCc1ccccn1)c1ccc(Cl)c(S(=O)(=O)N2CCOCC2)c1,-4.89
4,CCC(C)N1C(=O)c2ccccc2C1C(=O)NC1CCCCCC1 (centres unmarked),4.45
5,CN(C)CCCNC(=S)Nc1ccc(Oc2ccccc2)cc1,-3.24
6,Cc1ccc2[nH]c3c(NCCCN4CCCC4=O)ncnc3c2c1,-13.7
7,CC(C)CN1CCN(Cc2cccn2-c2ccccn2)CC1CCO (centres unmarked),-55.9
8,CC(C)c1cc(-c2n[nH]c(=S)n2Cc2ccccc2)cs1,17.8
9,O=C(Nc1ccc(Cl)cn1)C1CCN(c2ncnc3c2nc2n3CCCCC2)CC1,-38.8
10,Cl.NC(N)=Nc1nc(-c2ccccc2)c2cc(Cl)ccc2n1,-67.9
11,CC(C)N(Cc1ccco1)/N=C/c1c(O)n(Cc2ccccc2)c(=O)[nH]c1=O,8.85
12,CC(=O)N1N=C2C3CCN(CC3)C2C1c1ccc(Br)cc1 (centres unmarked),4.62
13,O=C(CN1C(=O)NC(Cc2c[nH]c3ccccc23)C1=O)Nc1ccccc1Br (centres unmarked),-15.4
14,Cc1ccc(C(=O)N2CCN(c3ccccc3)CC2)cc1S(=O)(=O)N1CCCC1,-31.2
15,O=C(Cn1ncc2c(=O)oc3ccccc3c21)NCCC1=CCCCC1,-3.92
16,CCc1nc(SCc2ccc(Cl)cc2)n[nH]1,12
17,Cc1ccc(N=C2S/C(=C/c3cccc(OCC(=O)O)c3)C(=O)N2C)cc1C,20.5
18,Cc1cc(O)c(C(C[N+](=O)[O-])c2ccc(Cl)cc2Cl)c(=O)o1 (centres unmarked),6.51
19,CCOC(=O)C(C)Sc1nc2c(c(=O)[nH]c(=O)n2C)n1C/C=C(/C)Cl (centres unmarked),-72.8
20,CC1(/[N+]([O-])=C/c2ccccc2F)CCCCC1=O (centres unmarked),25.2
21,CCOc1ccc(C(=O)N2CCN(Cc3ccccc3)CC2)cc1,-69.3
22,Cl.Nc1nc(Nc2cccc(F)c2)nc2ccccc12,-19.3

row,SMILES,"hERG current change (%, negative = inhibition) at 10uM [%]"
1,O=C(NCC(=O)N(CCc1ccccc1)C(C(=O)NC1CCCCC1)c1ccncc1)c1ccco1 (centres unmarked),-54.6
2,Cc1cc(-c2ccc(C)c(S(=O)(=O)NCCCN3CCN(c4ccccc4)CC3)c2)on1,-33.2
3,CCOC(=O)CNC(=O)c1cn(CC(C)C)c(=O)c2cc(OC)c(OC)cc12,-24
4,CN1C[C@@H]2C(c3ccccc3)C3(c4cccnc4)CC2(C3)[C@H]1c1ccccc1 (some centres unmarked),-46.5
5,Cc1ccc(CNC(=O)CCC2CCCN(Cc3c(C)nn(C(C)C)c3C)C2)o1 (centres unmarked),-16.6
6,CCn1cc(CNC(=O)c2cc(-c3ccccc3OC)nc3ccccc23)c(C)n1,-19.5
7,CC(C)CN(C(=O)COC(=O)c1ccc([N+](=O)[O-])o1)C1CCS(=O)(=O)C1 (centres unmarked),-31.8
8,Cc1[nH]c2ccccc2c1C(=O)/C=C/c1ccccc1,8.96
9,CC(C)CCn1c(NCCN(C)C)nc2c1c(=O)[nH]c(=O)n2C,-23.2
10,COc1ccccc1NC(=O)CSc1nc2nc(C)cc(C)c2c(=O)[nH]1,4.82
11,O=C(Nc1ccc2c(c1)OCO2)NC1CCN(Cc2ccccc2)CC1,-24.8
12,C=C1C[C@@]23CCC4[C@@](C)(CCC[C@@]4(C)C(=O)OC)C2CC[C@]1(OC(C)=O)C3 (some centres unmarked),10.8
13,Cc1ccc(S(=O)(=O)Nc2ccc3c(c2)nc(CCN2CCCC2)n3C)cc1,-42.5
14,CCC(=O)Nc1sc2c(c1C#N)CCCCC2,0.0585
15,O=c1c2cc([N+](=O)[O-])ccc2nc(CN2CCN(c3ccccn3)CC2)n1-c1ccccc1F,-28.3
16,Cc1ccc(CS/C(Nc2ccccc2C)=C(\C#N)C(=O)NCc2ccco2)c(C)c1,9.03
17,CC(=O)c1cc(CN2CCC(n3nccc3NC(=O)c3ccccc3C)CC2)cs1,-57.8
18,CN1CCN(c2ccc(Cl)cc2NC(=O)CN2C(=O)NC(C)(c3ccccc3)C2=O)CC1 (centres unmarked),-23.7
19,COc1cc(C)cc(CN2CCC(Cc3ccccc3)CC2)c1O,-52.2
20,Cc1nn(C)cc1C(=O)/C=C/c1ccc([N+](=O)[O-])cc1,-12.4
21,COCCn1c(SC(C)C(=O)Nc2ccc(Cl)cn2)nnc1-c1ccncc1 (centres unmarked),4.13
22,Cc1cc(C)n2cc(CSc3ccc(Br)cc3)nc2n1,-63.8

row,SMILES,"hERG current change (%, negative = inhibition) at 10uM [%]"
1,O=C(Nc1ccc(-c2nnc3n2CCCCC3)cc1)c1ccco1,5.26
2,Cc1nc2ccccc2c(=O)n1CCCn1ccnc1,-17
3,O=C(NCc1ccccn1)c1ccc(Cl)c(S(=O)(=O)N2CCCCC2)c1,-10.1
4,COc1cc(/C=C/C(=O)OCC(=O)Nc2sc3c(c2C#N)CCC(C)C3)ccc1OCC#N (centres unmarked),12.1
5,CCCCn1c(N)c(C(=O)NCCN2CCOCC2)c2nc3ccccc3nc21,-64.1
6,CC(Sc1nnc(CN2CCCC2)n1Cc1ccccc1)C(=O)Nc1ccc(F)cc1 (centres unmarked),-61.4
7,Cn1ncc(Cl)c(Oc2ccc(C(C)(C)C)cc2)c1=O,-26
8,O=[N+]([O-])c1ccc(N(CC2CO2)S(=O)(=O)c2ccccc2)cc1 (centres unmarked),-43.9
9,COc1ccc2c(COC(=O)CC3Sc4ccccc4NC3=O)cc(=O)oc2c1 (centres unmarked),-44.1
10,O=C(O)C(=O)O.O=[N+]([O-])c1ccc(S(=O)(=O)N2CCN(Cc3c[nH]c4ccccc34)CC2)cc1,-54.5
11,CCOC(=O)C1CCC(CNCc2ccc(Cl)cc2)CC1 (centres unmarked),-69.2
12,Nc1n[nH]c(-c2ccc([N+](=O)[O-])cc2[N+](=O)[O-])n1,15.4
13,CC[C@]12CCCN3CCc4c(n(c5ccccc45)[C@@](O)(C(=O)OC)C1)[C@@H]32,-80.9
14,Cc1ccc(C(=O)O)cc1NC(=S)NCCc1ccccc1,0.261
15,Fc1ccc(CSc2nnc(-c3cnccn3)n2Cc2ccco2)cc1,-52.2
16,CNC(=S)N1CCc2cc(OC)c(OC)cc2C1COc1ccc(F)cc1 (centres unmarked),-22.6
17,CCCN1C(=O)/C(=c2\sc3nc(=O)c(Cc4ccc(C)cc4)nn3c2=O)c2ccccc21,21.2
18,CCCC(=O)Nc1ccc(C)c(O)c1,4.76
19,C/C(=N\NC(=O)Cc1ccccc1)c1cccnc1,15.3
20,CC(=O)/C(N=Nc1nc2c([nH]1)c(=O)n(C)c(=O)n2C)=C(\C)O,13.2
21,COc1ccc(C(=O)NCCNc2nc3cc(C)c(C)cc3cc2C)cc1,7.22
22,Cc1ccccc1NC(=O)C1CCN(c2cnccn2)CC1,-14.7

row,SMILES,"hERG current change (%, negative = inhibition) at 10uM [%]"
1,CCc1ccccc1OCCCCN1CCCC1.O=C(O)C(=O)O,-40
2,Cc1ccc(S(=O)(=O)N2CCN(c3ccccc3)CC2)cc1C,6.82
3,O=C(CN1CCC(C(=O)c2ccc(F)cc2)CC1)NCc1ccccc1F,-39.6
4,O=C(CC1Oc2ccccc2NC1=O)NCCc1ccccc1 (centres unmarked),-4.18
5,C=CCn1c(SCc2c(C(=O)OC)sc(N)c2C(=O)OC)nnc1-c1ccc(Br)cc1,-65.4
6,CCCCCn1c2c(c(=N)c3ccccc31)CCC2.I,-71.2
7,COc1ccc(NC(=O)C(F)(F)F)cc1OC,15.1
8,CCCCN(CCCC)CCNC(=O)CN1C(=O)CSc2ccc(S(=O)(=O)N3CCOCC3)cc21,-38.8
9,Cc1ccccc1-n1c(-c2ccc([N+](=O)[O-])cc2)nc2ccccc2c1=O,-0.532
10,Cc1cc(=O)oc(C)c1C(=O)N[C@@H]1CCCCNC1=O,7.72
11,CC(=O)c1c(C(C)=O)c(C)n(NC(=O)c2ccncc2)c1C,8.37
12,CC1(C)CC(=O)C=C(C(=O)N2CCCC(C(=O)c3cccc(Cl)c3)C2)O1 (centres unmarked),-31
13,O=C(c1ccccc1)c1ccc(-n2ccnc2)c([N+](=O)[O-])c1,-25.8
14,O=C(/C=C/c1ccc(S(=O)(=O)N2CCOCC2)cc1)NCc1ccccc1,-4.31
15,COc1ccc(-c2noc(CN(C)C(=O)CCN3C(=O)[C@H]4CC=CC[C@H]4C3=O)n2)cc1,-2
16,O=C(Cc1ccccc1)N1CCN(C2CCCC2)CC1,0.401
17,COc1ccc(CC(=O)Nc2cc(C)on2)cc1OC,2.2
18,CCOc1ccc(-c2nnc(SCc3nc4ccccc4[nH]3)n2N)cc1,-34.3
19,O=C1c2ccccc2C(=O)N1CNc1ccccc1,18.7
20,C=Cn1c(C(=O)O)ccc1-c1ccc(CC)cc1,-5.29
